Measurements published in PubChem BioAssay.
The source made the active and inactive calls.

Assays:
Albumin (Bos taurus) = Albumin (Bos taurus) (UniProt P02769); assay: bovine serum albumin binders on microarray, profiling panel, artefact control for SMM control protein annotation, biochemical, small-molecule microarray, Alexa647 label, 635/667 nm fluorescence (AID 1118); conditions: BSA-A647 binding, fluorescence 635 nm, higher = more signal;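 further: score merges 667 nm emission intensity and signal-to-noise per printed compound spot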
[1] = small-molecule microarray binders of probe aXIP, primary screen, biochemical, NeuroSMM set, 635/667 nm fluorescence (AID 1119); conditions: higher = more signal, called active from +8 up or from −8 down;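 further: probe is the protein aXip251-270 applied at 1 µg/mL to compound-printed slides; binding of probe to printed compounds measured as 667 nm fluorescence plus signal to noise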
[2] = small-molecule binders of probe aNOTCH3, primary screen, biochemical, small-molecule microarray, 635/667 nm fluorescence (AID 1120); conditions: higher = more signal;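 further: probe is a biotin-tagged antibody raised against NOTCH3 rather than NOTCH3 protein; score merges spot fluorescence near 667 nm with spot signal to noise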
[3] = small-molecule binders of probe aNOTCH2, primary screen, biochemical, small-molecule microarray, 635/667 nm fluorescence (AID 1121); conditions: higher = more signal;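 further: score merges feature fluorescence read at 667 nm with its signal to noise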
[4] = molecular target: Carbonic anhydrase 2 (Homo sapiens) (UniProt P00918); assay: CAII small-molecule binders, profiling panel, biochemical, small-molecule microarray, Alexa647-labelled CAII (AID 1122); conditions: CAII-A647 binding fluorescence, higher = more signal
[5] = COS7 lysate on small-molecule microarray, probe aHis, 635 nm (AID 1123); conditions: COS7 cell lysate, fluorescence, higher = more signal;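 further: z-score combines 667nm fluorescence intensity with signal-to-noise per printed compound spot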
[6] = compound binding in COS7 lysate, probe aLAP1, primary screen, cell lysate, small-molecule microarray (AID 1124); conditions: probe aLAP1, fluorescence, higher = more signal;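 further: lysate comes from COS7 cells expressing LAP1 and is applied at 0.3 µg/mL; score merges spot fluorescence near 667 nm with signal-to-noise over triplicate slides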
Sam68 (KHDRBS1) = assay: Sam68 small-molecule binders, primary screen, biochemical, small-molecule microarray, 635 nm fluorescence (AID 1125); conditions: small-molecule microarray binding, higher = more signal;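 further: score merges 667 nm channel intensity with signal to noise over triplicate slides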
[7] = system: Chordin-like protein 2 (CHRDL2); assay: CHRDL2 small-molecule binders, primary screen, biochemical, small-molecule microarray, 635 nm fluorescence (AID 1126); conditions: small-molecule microarray binding, fluorescence 635 nm; higher = more signal;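 further: printed compound slides probed with Chrdl2 protein at 4 µg/mL for 1 h at 4 C; score merges 667 nm emission intensity with signal to noise over three replicate slides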
[8] = molecular target: Concanavalin-A (Canavalia ensiformis) (UniProt P02866); assay: ConA small-molecule binders, primary screen, artefact control for SMM control protein annotation, biochemical, small-molecule microarray, Alexa647 label, 635 nm (AID 1127); conditions: ConA-A647 binding fluorescence, higher = more signal;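 further: z combines 667 nm emission intensity with signal-to-noise across three replicate slides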
Sequence of Concanavalin-A (Canavalia ensiformis) (P02866 whole entry, looked up): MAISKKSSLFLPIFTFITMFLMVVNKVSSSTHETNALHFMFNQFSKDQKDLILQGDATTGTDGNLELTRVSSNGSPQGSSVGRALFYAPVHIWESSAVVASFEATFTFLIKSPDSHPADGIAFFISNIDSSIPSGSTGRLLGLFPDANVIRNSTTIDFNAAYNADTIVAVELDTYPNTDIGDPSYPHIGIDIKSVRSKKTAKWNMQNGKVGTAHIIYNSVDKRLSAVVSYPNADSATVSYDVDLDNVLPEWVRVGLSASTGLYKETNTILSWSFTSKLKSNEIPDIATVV

Sequence of Albumin (Bos taurus) (P02769 whole entry, looked up): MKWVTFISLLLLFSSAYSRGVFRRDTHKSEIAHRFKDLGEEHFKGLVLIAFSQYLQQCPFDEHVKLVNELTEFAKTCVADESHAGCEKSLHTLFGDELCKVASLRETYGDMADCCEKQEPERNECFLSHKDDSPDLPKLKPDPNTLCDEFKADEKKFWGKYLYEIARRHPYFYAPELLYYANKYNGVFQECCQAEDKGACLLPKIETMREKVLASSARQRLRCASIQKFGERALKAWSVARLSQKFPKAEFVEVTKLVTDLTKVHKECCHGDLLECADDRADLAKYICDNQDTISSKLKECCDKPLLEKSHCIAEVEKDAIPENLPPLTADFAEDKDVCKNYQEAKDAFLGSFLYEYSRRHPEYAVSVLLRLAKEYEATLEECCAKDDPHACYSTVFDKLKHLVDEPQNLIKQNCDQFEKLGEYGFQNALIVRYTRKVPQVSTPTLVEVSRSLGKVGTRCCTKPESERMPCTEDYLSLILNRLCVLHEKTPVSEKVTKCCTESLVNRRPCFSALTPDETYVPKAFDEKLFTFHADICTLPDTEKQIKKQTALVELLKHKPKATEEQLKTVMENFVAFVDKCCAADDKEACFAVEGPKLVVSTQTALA

| Compound | composite z-score (Albumin (Bos taurus)) | composite Z-score [1] | composite z-score [2] | composite z-score [3] | composite z-score [4] | composite z-score [5] | composite z-score [6] | composite z-score (Sam68 (KHDRBS1)) | composite z-score [7] | composite z-score [8] |
| --- | --- | --- | --- | --- | --- | --- | --- | --- | --- | --- |
| O=C(NCc1ccccc1)[C@@]1(Cc2ccccc2)N=C(c2ccc(OCCCO)cc2)O[C@H]1c1ccccc1 | 0.974 | 0.1 (inactive) | 0.261 | 0.349 | 0.617 | 2.41 | 1.4 | 1.31 | -1.46 | 1.15 |
| [N-]=[N+]=NCc1ccccc1C[C@]1(C(=O)N2CCOCC2)N=C(c2ccc(OCCCO)cc2)O[C@H]1c1ccccc1N=[N+]=[N-] | 0.889 | -0.235 (inactive) | 0.311 | -0.0301 | 0.53 | 2.53 | 0.798 | 1.34 | 0.519 | 1.04 |
| CC(C)(C)OC(=O)CC[C@@]1(C(=O)NCCN2CCOCC2)N=C(c2ccc(OCCCO)cc2)O[C@@H]1c1ccccc1N=[N+]=[N-] | 0.641 | 0.393 (inactive) | 0.375 | 0.103 | 0.742 | 1.81 | 0.0412 | 1.33 | 0.178 | 0.289 |
| CCCCCN1CC=CC23O[C@@H]4/C=C\CCCOC(=O)C4[C@H]2C(=O)N(CCCO)[C@@H]3C1=O (stereo not given in full) | 0.433 | -0.0981 (inactive) | -0.095 | -0.104 | 0.689 | 1.82 | 1.04 | 0.798 | -0.343 | 0.256 |
| C=CCC(OC(C)=O)[C@@H]1[C@@H](N(Cc2ccc(-c3cccc(C(F)(F)F)c3)o2)C(=O)c2ccc(-c3ccccc3)cc2)c2cc(OCCCO)ccc2N1C(=O)c1ccc(-c2ccccc2)cc1 (stereo not given in full) | 0.0046 | 0.111 (inactive) | -0.0957 | -0.126 | -0.0098 | 0.0291 | -0.128 | -0.197 | -0.0179 | -0.639 |
| CCCCC=C[C@@H](NC(=O)Oc1cccc(C(F)(F)F)c1)c1ccccc1 | 1.02 | 0.505 (inactive) | 0.888 | 0.39 | 0.755 | 0.183 | -0.403 | 1.27 | -0.0519 | 1.13 |
| CN1C(=O)C2C=CC(C(O)C3CC=CCC3)N(NC(=O)OC(C)(C)C)C2C1=O (stereo not given) | 1.03 | 3.41 (inactive) | 0.178 | -0.121 | 0.713 | 3.19 | 0.532 | 1.32 | 0.547 | 0.627 |
| O=C(c1ccccc1)N1Cc2ccccc2[C@@H]2OC(c3ccc(OCCCO)cc3)=N[C@]2(Cc2ccccc2)C1=O | 0.383 | 0.07 (inactive) | 0.225 | -0.18 | 0.554 | 1.38 | 0.482 | 1.31 | 0.061 | 1.13 |
| COCCOC(=O)N1C(=O)[C@@]2(c3cc(C#CCNC(N)=O)ccc31)[C@H](C(=O)NC[C@H](O)c1ccccc1)[C@H]1C(=O)O[C@H](c3ccccc3)[C@H](c3ccccc3)N1[C@@H]2c1ccccc1OCCO | 0.509 | 0.529 (inactive) | 0.411 | 0.0156 | 0.296 | 1.28 | 0.854 | 1.28 | 0.209 | 1.01 |
| O=C1NC(=O)C2C1C=CC(C(O)Cc1ccccc1)N2Nc1ccc(Cl)cc1Cl (stereo not given) | 0.809 | -0.082 (inactive) | 0.198 | -0.11 | 0.803 | 2.07 | -0.226 | -1.18 | -1.15 | -0.652 |
| O=C1C2C=CC(C(O)c3c(F)cccc3Cl)N(Nc3ccccc3)C2C(=O)N1c1ccccc1 (stereo not given) | 0.876 | 0.229 (inactive) | 0.418 | 0.014 | 0.382 | 2.81 | 0.045 | 1.31 | -0.3 | 1.14 |
| [N-]=[N+]=NCc1ccccc1[C@@H]1OC(c2ccc(OCCCO)cc2)=N[C@]1(Cc1ccccc1N=[N+]=[N-])C(=O)N1CCOCC1 | 0.809 | 0.105 (inactive) | 0.387 | 0.408 | 0.765 | 2.9 | 0.493 | 1.29 | -0.119 | 1.21 |
| C[N+](C)(C)CCCC[C@@H]1NC(=O)[C@@H]2C[C@H](C(=O)NCCCCCN)[C@H](c3cccc(OCCO)c3)N2C1=O | 0.924 | 0.0926 (inactive) | -0.0744 | 0.0292 | 0.832 | 2.08 | -0.207 | 1.32 | -0.633 | 0.929 |
| COCCOC(=O)N1C(=O)[C@@]2(c3cc(C#CC4=CCCCC4)ccc31)[C@H](C(=O)Nc1nc3ccccc3s1)[C@H]1C(=O)O[C@H](c3ccccc3)[C@H](c3ccccc3)N1[C@@H]2c1ccccc1OCCO | 0.657 | -0.478 (inactive) | 0.757 | 0.248 | 0.188 | 1.1 | -0.123 | 1.13 | 0.367 | 1.14 |
| C#CCN(CC1=CCCCC1)[C@H](c1ccccc1Br)[C@@H](O)Cc1ccccc1 | 0.306 | -0.356 (inactive) | -0.344 | -0.177 | 0.345 | 0.545 | 0.0773 | 0.516 | -0.882 | -0.679 |
| CC(C)C[C@@H]1NC(=O)[C@@H]2C[C@H](C(=O)NCCCCCN)[C@H](c3cccc(OCCO)c3)N2C1=O | 1.02 | 0.425 (inactive) | 0.0992 | -0.17 | 0.813 | 1.03 | 1.16 | 0.839 | 0.0186 | 1.2 |
